Compound activity from PubChem BioAssay.
A selection follows.
aSyn UTR act: Activators via SNCA 5'UTR binding, MLPCN; activity score, % (tested at 7.5 µM), hits read low; alpha-synuclein 5'UTR reporter, activators screen; AID 1814; 7.1% of 300,000 active; in the data active = activity score below about -60%
An asterisk follows results filed as active.

SMILES | aSyn UTR act
CC(C)(C)c1ccc(-c2noc(CCC(=O)NCC3CCCO3)n2)cc1 (stereo not given) | 104.2
COC(=O)N1CCc2c(sc(NC(=O)C3=COCCO3)c2C#N)C1 | -125.6*
O=C(Cn1nnc(-c2ccccc2F)n1)N1CCCCC1 | -120.2*
COc1ccc(-c2noc(-c3ccoc3C)n2)cc1OC | -131.8*
CCCc1ccc(C(=O)O/N=C(\N)c2ccccn2)cc1 | 71.7
C=CCOC(=O)C1=C(C)NC(SCC)=C(C#N)C1c1ccc(Cl)cc1 (stereo not given) | 67.0
O=C(Nc1ccc(CN2CCOCC2)cc1)c1ccc(Br)cc1 | -173.4*
S=C(Nc1ccc(Br)cc1)NC1CCCCC1 | -119.0*
CCNC(=O)C(=O)Nc1ccc(OC)c(Cl)c1 | -83.4*
O=[N+]([O-])c1cccc(NC(=S)N2CCc3ccccc3C2)c1 | -120.1*
COc1ccc(/C=N\n2nnc3ccccc32)cc1 | 72.9
CC(C)Oc1ccc(C(=O)Nc2nc3ccccc3[nH]2)cc1 | 81.5
CC(C)(C)Nc1nc(N2CCCC2)nc(N2CCCC2)n1 | 68.4
C/C(=N\Nc1ccccn1)c1ccc(N2CCOCC2)cc1 | -155.9*
Cc1cccc(C(=O)O/N=C/c2c(N3CCOCC3)n(C)c3ccccc23)c1 | 71.7
c1cnc2c(SCc3ccc(-c4nnco4)cc3)cccc2c1 | -82.2*
CN1CCC(=O)N([C@H](CSc2ccc(Br)cc2)c2ccccc2)CC1 | -103.6*
COc1ccc(-c2nnc(SCC(=O)c3ccc[nH]3)o2)cc1 | -107.1*
O=C(/C=C/c1cccc(O)c1)c1ccc(N2CCOCC2)cc1 | -181.9*
NC(=O)c1ccsc1NC(=O)CCc1ccccc1 | -152.6*
Cc1nc(-c2ccccc2)sc1C(=O)Nc1ccccc1F | -66.4*
Oc1c(C=Nc2ccccc2)sc2ccccc12 | -65.2*
COCc1cc(=O)n2[nH]c(-c3ccc(C)cc3)cc2n1 | -127.6*
O=C(/C=C/c1cccs1)Nc1ccc([N+](=O)[O-])cc1 | -146.6*
COc1ccc(-c2csc(NCc3ccco3)n2)cc1 | -160.1*
SMILES | aSyn UTR act
c1ccc(-c2ccc3sccc3n2)cc1 | -173.4*
CCNC(=S)N/N=C/c1sccc1C | -71.4*
Cc1occc1C(=O)N/N=C/c1c[nH]c2ccccc12 | -135.3*
O=C(Cc1ccccc1)Nc1ccc2c(c1)CCC2 | -105.2*
O=C(N/N=C/C(Cl)=C/c1ccccc1)c1ccccn1 | -66.4*
O=C1/C(=C\c2ccccc2)CCc2c1[nH]c1ccccc21 | -121.5*
Cc1nnsc1S(=O)c1ccc(Br)cc1 (stereo not given) | -148.3*
O=C(OCc1ccccc1)c1cccc(-c2nnn(Cc3ccccc3)n2)c1 | -90.7*
O=C1c2ccccc2-c2nc3ccccc3cc21 | -114.2*
O=C(Nc1cc(-c2ccccc2)[nH]n1)c1ccccc1F | -207.2*
COc1ccc2nc(NC(=S)NC(=O)c3ccco3)sc2c1 | -132.7*
CC(C)(C)SCCNC(=O)CSc1ccccc1 | -72.5*
N/C(=N\OC(=O)CCC1CCCC1)c1ccccn1 | -132.9*
Cc1ccc(Cn2nc(C)c(NC(=O)c3cc(-c4ccc5c(c4)OCO5)on3)c2C)cc1 | 42.7
CCc1nnc(NC(=O)c2ccc(-c3ccccc3Cl)o2)s1 | -160.5*
Cc1cccc(N2CCN(C(=O)NC3CCCCC3)CC2)c1C | -94.8*
COc1ccc(-c2noc(-c3cccnc3)n2)cc1OC | -158.6*
CCOCC(=O)Nc1ccc(Br)c(C)c1 | -120.4*
Cc1ccc2nc(NC(=O)c3ccc4ncsc4c3)sc2c1 | -145.3*
Cc1cc(/C=C2/C(=O)N(C)C(=S)N2C)ccc1N1CCCC1 | -212.4*
COc1cc2c(cc1NC(=O)CSc1ccccn1)oc1ccccc12 | -280.7*
N#C/C(=C\c1ccc(OCC(N)=O)cc1)c1ccccc1 | -153.9*
COC(=O)Cc1ccc2oc(-c3cccnc3)nc2c1 | -63.5*
CCC(=NCCc1c(C)[nH]c2ccc(C)cc12)C1=C(O)CC(c2ccccc2)CC1=O (stereo not given) | 104.0
O=C(CSc1nc2ccccc2s1)Nc1ccc2c(c1)oc1ccccc12 | -80.2*
SMILES | aSyn UTR act
Fc1ccc(-c2nnn(Cc3ccc(F)cc3Cl)n2)cc1 | -71.4*
Cc1cc(NC(=O)COc2ccccc2)ccc1Cl | -95.8*
CC(C)(C)c1ccc(-c2noc(-c3ccno3)n2)cc1 | -120.2*
COc1ccc(-c2oc3ccc(N4CCOCC4)cc3c2C#CC2(O)CCCCC2)cc1 | -117.8*
CC(C)(C)c1ccc(-n2ncc3c2CCCC3NC(=O)c2cnccn2)cc1 (stereo not given) | -67.8*
COc1ccc2cc(C#N)c(SCC(=O)NNC(=O)Cc3ccccc3)nc2c1 | -78.1*
S=C(c1ccc(-c2ccccc2)cc1)N1CCOCC1 | 64.5
CCN1CCN(c2cc(C)c3cc(NC(=O)c4ccc(Br)o4)ccc3n2)CC1 | -84.5*
O=C(N/N=C/c1ccc(O)cc1O)c1ccc(CN2C(=O)c3cccc4cccc2c34)cc1 | 62.5
O=c1cc2oc3cc(O)c(O)cc3c(-c3ccccc3[N+](=O)[O-])c-2cc1O | 71.2
O=C(Nc1nnc(-c2cccs2)s1)C1CC1 | -89.2*
CN(CCOC(=O)CN1C(=O)c2ccccc2C1=O)C1=NS(=O)(=O)c2ccccc21 | -88.8*
N/C(=N\OCc1ccccc1)c1nonc1N | -97.8*
Cc1cc(C(=O)O/N=C(\N)c2ccncc2)ccc1[N+](=O)[O-] | -124.1*
O=C(Nc1nc2ccccc2[nH]1)c1ccc(F)c(S(=O)(=O)N2CCOCC2)c1 | -98.7*
C/C(=N\NC(=O)c1ccc(O)cc1)c1cc2ccccc2o1 | -98.0*
O=C(NC1CCCCCC1)c1cc2c(=O)n3ccccc3nc2s1 | -84.8*
CCCC(=O)NC(c1ccccc1)c1ccc2cccnc2c1O (stereo not given) | 65.4
CC1CCN(c2ccc(NC(=O)c3ccc(Br)o3)cc2)CC1 | -143.7*
CC(=O)Oc1ccc2c(=O)c(-c3ccccc3)coc2c1 | -145.8*
COc1ccc2oc(C(=O)NC3CCCCC3)c(C)c2c1 | -99.0*
Cn1c(SC/C=C/c2ccccc2)nnc1-c1cnccn1 | -63.2*
COc1ccc(C(=O)NC(=S)Nc2nc(C)cc(C)n2)cc1Br | -77.4*
O=C1Nc2cc(C(=O)NCCCN3CCCC3)ccc2S/C1=C/c1ccccc1F | -106.0*
COc1ccc(-c2csc(-c3cccs3)n2)c(OC)c1 | -125.9*
SMILES | aSyn UTR act
COc1cc(NC(=O)c2cc3nc(C4CC4)cc(C(F)(F)F)n3n2)c(OC)cc1Cl | -69.9*
COc1ccc(/C=C/c2ccc3cccc(O)c3n2)c(OC)c1OC | -91.8*
Cc1nc2ccccc2c(=O)n1NCc1cc(Br)cs1 | -81.0*
O=C(Nc1cccc2nsnc12)c1ccc2c(c1)OCCO2 | -212.8*
CCOC(=O)N/N=C/c1cc(C)n(-c2ccccc2)c1C | -74.6*
CCOC(=O)N/N=C/c1cccc(Cl)c1Cl | -97.5*
O=C(N/N=C/C(Br)=C\c1ccccc1)c1ccco1 | -225.6*
Cc1cccn2c(=O)c3cc(C(=O)NCC4CCCO4)c(=N)n(CCc4ccccc4)c3nc12 (stereo not given) | -100.8*
Cc1ccc(-c2nnc(SCC(=O)N3CCCC3)o2)cc1C | -83.0*
Cc1cccc(-n2c(SCC(=O)Nc3ncc(Cl)cc3Cl)nc3ccccc32)c1 | 58.4
CN(C)c1ccc(N/C=C/C(=O)C(C)(C)C)cc1 | -77.9*
